Assay outcomes deposited in PubChem BioAssay by The Scripps Research Institute Molecular Screening Center.
FBW7 activator – human FBW7 E3 ligase activation, primary screen | normalized activity (activation), % at 26.1 µM | 0.13% of 650,000 active | Q969H0 | AlphaScreen FBW7–phospho-cyclin E peptide binding, activator screen | AID 1259310; in the data active = normalized activity above about 1.9%;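 also: purified mutant Fbw7 with reduced substrate affinity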
Target sequence (Q969H0 whole entry, looked up): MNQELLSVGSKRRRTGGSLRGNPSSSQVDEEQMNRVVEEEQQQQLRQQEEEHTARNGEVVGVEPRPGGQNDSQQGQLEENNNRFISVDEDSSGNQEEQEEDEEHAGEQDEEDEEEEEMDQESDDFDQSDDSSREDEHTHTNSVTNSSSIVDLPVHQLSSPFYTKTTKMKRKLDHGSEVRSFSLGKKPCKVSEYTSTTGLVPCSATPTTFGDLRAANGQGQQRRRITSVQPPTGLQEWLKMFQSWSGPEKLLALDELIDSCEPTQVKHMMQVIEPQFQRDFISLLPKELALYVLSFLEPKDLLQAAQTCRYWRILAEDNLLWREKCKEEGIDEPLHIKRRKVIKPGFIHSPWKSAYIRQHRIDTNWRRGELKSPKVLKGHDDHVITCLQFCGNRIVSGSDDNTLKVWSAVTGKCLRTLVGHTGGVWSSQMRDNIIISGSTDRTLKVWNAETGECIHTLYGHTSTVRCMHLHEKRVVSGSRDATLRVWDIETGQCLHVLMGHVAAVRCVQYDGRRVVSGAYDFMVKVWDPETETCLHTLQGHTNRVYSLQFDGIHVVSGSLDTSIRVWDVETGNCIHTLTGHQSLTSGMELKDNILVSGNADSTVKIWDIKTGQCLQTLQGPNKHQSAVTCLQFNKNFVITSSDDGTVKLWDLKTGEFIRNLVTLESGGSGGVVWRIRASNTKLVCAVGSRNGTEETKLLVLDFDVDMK
GPR151 ag – human GPR151 activation; activation, % at 11.2 µM; PathHunter beta-arrestin GPR151 cells, luminescence; 1% of 650,000 active; in the data active = activation above about 4.9%;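 also: 0% = median of compound wells and 100% = cells with positive control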
TEAD-YAP block – TEAD-YAP interaction inhibition; HEK-TIYL cells, TEAD-Gal4/YAP UAS-luciferase luminescence; inhibition, % at 9.12 µM; 1.4% of 640,000 active; AID 1259422; in the data active = inhibition above about 32%;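 also: 0% = median of test compound wells and 100% = reference inhibitor wells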
MITF primary – inhibitors of human MITF; 0.91% of 650,000 active; inhibition, % at 2.6 µM; O75030; AlphaScreen MITF homodimerization, bead proximity signal; in the data active = inhibition above about 50%;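 also: 0% = vehicle wells with protein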
Active calls of the source: *. Only some compounds are listed: those with a hit (about 3.5% of all), similar ones and a draw of the others.

SMILES	FBW7 activator	GPR151 ag	TEAD-YAP block	MITF primary
O=C(Nc1ccc2c(c1)OCCO2)c1ccccc1O	0	-6	56*	12
CCCNc1ccc2ncc(-c3cccc(C(N)=O)c3)n2n1	0	0	33*	13
CCOc1cc(NC(=O)c2ccccn2)c(OCC)cc1NC(=O)CC	0	0	-3	-7
Cc1ccsc1-c1nc(CSCC(=O)N2CCCC2)c(C)o1	0	0	46*	-3
Cc1cc2c(c(=O)[nH]1)C(=O)O/C2=C\c1cccs1	0	-1	-8	-2
CCOc1cccc2c1OC(c1ccc(OC)cc1)N1N=C(c3cccc(OC)c3)CC21 (stereo not drawn)	0	-2	47*	-7
Oc1c(C(Nc2ccccc2)c2ccccn2)ccc2cccnc12 (stereo not drawn)	-2	-1	18	94*
CCOC(=O)c1ccc(N/C=C\C(=O)c2ccc3c(c2)OCO3)cc1	0	-1	33*	-11
COc1ccc(C(=O)N2CCN(Cc3ccc(SC)cc3)CC2)cc1OC	0	-1	45*	45
CN(CCc1ccccn1)Cc1ccc(Br)cc1	0	-1	3	23
CN(C)CCNC(=O)c1ccc(-c2ccccc2)cc1	0	-2	35*	3
CCOc1ccc(CN2CCN(C3CCCC3)C(CCO)C2)cc1 (stereo not drawn)	0	4	-5	-3
c1csc(CCNc2ncnc3sc4c(c23)CCC4)c1	0	2	37*	21
O=C(COc1ccc(Cl)cc1I)N/N=C/c1cccc(O)c1	0	1	6	9
CC1(c2ccccc2Br)NC(=O)N(Cc2ccccc2F)C1=O (stereo not drawn)	0	0	0	-2
COc1cc(NS(=O)(=O)c2cc(Br)ccc2OC)c(OC)cc1Cl	0	1	-1	2
COc1ccc(C2CC(=O)C3=C(C2)NC(C)=C(C(=O)OC(C)C)C3c2cccc(Br)c2)cc1OC (stereo not drawn)	0	2	31	-3
COc1cccc(C(=O)CSc2nnc(-c3ccc(F)cc3)o2)c1	0	0	-1	3
COCCCNC(=O)c1ccc(C)c(Cl)c1	1	1	-2	11
COc1ccc(-c2cc(C(F)(F)F)n3nc(C(=O)N4CCN(c5cccc(OC)c5)CC4)cc3n2)cc1	-1	2	4	0
COC(=O)c1sccc1NC(=O)Cn1c(-c2nonc2N)nc2ccccc21	0	1	50*	-8
O=C(O)CCCC(=O)Nc1ccc(OC(F)(F)F)cc1	0	0	1	6
CCCCc1ccc(C(=O)Oc2ccc(-c3ccc(CCC)cn3)cc2)cc1	0	0	70*	-4
O=C(CSc1ncnc2sc3c(c12)CCC3)Nc1cc(C(F)(F)F)ccc1Cl	0	0	8	-10
O=C(CCCl)Nc1ncc(Cc2ccccc2)s1	0	1	-1	8
SMILES	FBW7 activator	GPR151 ag	TEAD-YAP block	MITF primary
O=C1c2cccc([N+](=O)[O-])c2C(=O)N1c1ccc(N2C(=O)C3C4CCC(C4)C3C2=O)cc1 (stereo not drawn)	0	3	-11	2
CC(C)CNc1ncnc2ccc(Br)cc12	0	1	42*	-5
COc1ccc(CC(=O)Nc2cc(-c3cnn(C)c3)ccn2)cc1	0	-1	43*	-6
COCCOC(=O)C1=C(C)NC2=C(C(=O)CC(c3cccs3)C2)C1c1cccs1 (stereo not drawn)	0	0	-5	-17
Cc1cc([N+](=O)[O-])cc([N+](=O)[O-])c1NC1CCCCC1	0	4	4	6
O=C(O)CN(CCOCCOCCN(CC(=O)O)CC(=O)O)CC(=O)O	0	2	-3	-1
COC(=O)c1ccc(OCC(O)CN2CCN(CCO)CC2)cc1 (stereo not drawn)	0	0	10	0
Cc1ccc(/C=C/C(=O)Nc2nn[nH]n2)o1	0	2	14	39
Nc1ncnc(N/N=C/c2cc([N+](=O)[O-])ccc2OC(F)F)c1[N+](=O)[O-]	0	-1	-40	4
O=C(O)c1ccccc1C(=O)c1nc2c([nH]1)C(=O)c1ccccc1-2	0	-1	10	14
Cc1[nH]c(=O)[nH]c(=O)c1S(=O)(=O)NCCC1=CCCCC1	0	-1	-1	-14
Cc1nn(CCC#N)c2nc(-c3cccs3)cc(C(F)(F)F)c12	0	-1	0	5
COC(=O)C1=C(C)Nc2nnnn2C1c1cc(OC)c(OC)c(OC)c1 (stereo not drawn)	0	1	51*	6
CC(C)c1nnc(C2CCN(C(=O)NCc3cccc4ccccc34)CC2)o1	2.0*	4	-3	-2
CCCCCCC1(O)C(C)C(c2ccc(N(C)C)cc2)NC(c2ccc(N(C)C)cc2)C1C (stereo not drawn)	-1	0	-11	61*
COc1ccccc1C1SCCN1S(=O)(=O)c1ccc([N+](=O)[O-])cc1 (stereo not drawn)	4.4*	1	6	2
Cn1c(=O)c2c(nc(-n3ccnc3)n2Cc2ccc(Cl)cc2Cl)n(C)c1=O	1.9*	1	-17	4
CCOc1ccccc1-n1c(O)c(/C=C2\C=CC=N2)c(=O)[nH]c1=O	0	0	24	13
COc1cc(-c2nc(Nc3ccc(C)c(Cl)c3)c3ccccc3n2)cc(OC)c1OC	0	0	52*	1
C/C(N)=C(/C#N)C(=O)COC(=O)c1cc([N+](=O)[O-])ccc1NCc1ccccc1Cl	0	2	4	-10
CC(=O)OCCCN1C(=O)c2ccc(Oc3ccc4c(c3)C(=O)N(CCCOC(C)=O)C4=O)cc2C1=O	0	3	13	6
CC(=O)Nc1cccc(-c2cnc3c(N4CCN(C(=O)c5ccco5)CC4)nccn23)c1	0	-5	93*	-9
O=C(NCC(c1ccc2c(c1)OCO2)N1CCN(c2ccccc2)CC1)Oc1ccccc1 (stereo not drawn)	0	1	5	7
O=C1CCCN1CCCNc1nc(N2CCOCC2)nc2c1ncn2-c1ccsc1	0	0	57*	-1
COc1cccc(/C=N/NC(=O)C(=O)Nc2cccc(C(F)(F)F)c2)c1O	-3	1	59*	6
SMILES	FBW7 activator	GPR151 ag	TEAD-YAP block	MITF primary
COC(=O)c1nnn(CC(=O)Nc2ccc(OC)c(Cl)c2)c1C(=O)OC	0	0	4	2
CC(CNC(=O)c1ccc2c(c1)CC(c1nc3ccc(-c4ccnc(N)n4)cc3[nH]1)CO2)c1ccccc1 (stereo not drawn)	1.9*	0	41*	-2
Cc1cc(C)c(CN2CCc3nnc(CCNC(=O)COc4ccccc4)n3CC2)cc1C	0	-1	0	0
COc1ccccc1N1CCN(Cc2cc(Cl)c3cccnc3c2O)CC1	-1	-3	32*	42
CCCN(CCC)S(=O)(=O)c1ccc(NC(=O)c2c(OC)cccc2OC)cc1	0	0	11	-4
Fc1ccc(-c2cc(NC3CC3)nc(-c3ccccn3)n2)cc1	-1	-3	90*	-3
CCCCOc1c(Br)cc(C2NC(=O)NC(C)=C2C(=O)OC)cc1OC (stereo not drawn)	0	1	35*	9
COc1cccc(C(=O)/C=C/Nc2ccccc2OC)c1	0	-6	64*	2
Cc1ccc(S(C)(=O)=O)cc1C(=O)O	0	1	12	2
